Structures are written as SMILES. The whole screen tested about 330,000 compounds, of which about 4,100 (1.2%) were called active. Many of the other results were omitted from the sample, so actives are more common in it than they were. Unmarked numbers belong to inactive results. Cut-off read from the data, not from the text of the source: active = inhibition above about 50%; inactive = the rest.

The target of this assay is Sentrin-specific protease 8 (Homo sapiens) (UniProt Q96LD8). Nature of the assay: SENP8 protease inhibitors, primary screen, biochemical, luminescence (AID 2540). The conditions noted are these: purified SENP8, Z-RLRGG-aminoluciferin cleavage, at 10 µM, active compounds read high.
Sequence of Sentrin-specific protease 8 (Homo sapiens) (Q96LD8 whole entry, looked up): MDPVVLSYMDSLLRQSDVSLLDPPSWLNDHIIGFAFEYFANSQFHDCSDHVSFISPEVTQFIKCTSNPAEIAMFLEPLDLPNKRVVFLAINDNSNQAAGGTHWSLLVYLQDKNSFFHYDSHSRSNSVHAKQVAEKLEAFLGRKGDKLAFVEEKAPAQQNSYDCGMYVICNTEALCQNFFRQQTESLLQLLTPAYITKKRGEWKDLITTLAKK
Broadly, the inhibition is the relative decrease from the control value, in per cent. `CC(OC(=O)c1ccc(NS(=O)(=O)c2ccc3[nH]c(=O)[nH]c3c2)cc1)C(=O)Nc1cccc(Cl)c1Cl` (centres undefined): the inhibition was -9.53%.

As for `Cc1ccc(OCc2nc3ccccc3n2C)cc1`, the inhibition is 51.5% (active).

On to `O=C1c2ccccc2-c2ncnc3c(N4CCOCC4)cc(N4CCOCC4)c1c23`, for which the inhibition was -2.88%.

For `Cc1cc(=O)oc2c(C(=O)c3ccccc3)c(OCC(N)=O)ccc12`, the inhibition was 5.39%.

With `CN(C(=O)CSc1nncc2ccccc12)C1CCCCC1`, the inhibition was -9.8%.

`CN1CC(c2ccccc2)C2(COc3ccccc3C2=O)C12C(=O)Nc1ccccc12` (centres undefined): the inhibition was 0.36%.

Take `COc1cccc(-c2nnc(SCCOc3ccc4c(C)cc(=O)oc4c3)o2)c1`: the inhibition is 1.03%.

`O=C(Nc1ncc([N+](=O)[O-])s1)C1COc2ccccc2O1` (centres undefined): the inhibition was 95.6% (active).

`Cn1cnc(C(F)(F)F)c1-c1ccc([N+](=O)[O-])cc1`: the inhibition is 2.27%.

Turning to `CC(C)CCN(C(=O)c1csnn1)C(C(=O)NC1CCCC1)c1ccccc1` (centres undefined), the inhibition was -0.251%.

Turning to `Clc1ccc(Nc2ccc3ccccc3n2)cc1`, the inhibition is 82.3% (active).

As for `COc1ccccc1C(=O)Nc1ccc(NC(=O)c2ccco2)c(C)c1`, the inhibition was 42.6%.

Turning to `COc1cc(-c2nnc(Cn3cc(C(F)(F)F)ccc3=O)o2)cc(OC)c1OC`, the inhibition is -4.14%.

In the case of `O=C(NC(Nc1nc2ccc([N+](=O)[O-])cc2s1)(C(F)(F)F)C(F)(F)F)c1ccccc1`, the inhibition was -0.974%.

`COc1cc(C(=O)OCc2ccc([N+](=O)[O-])cc2)cc(OC)c1OC`: the inhibition is 15.6%.

For `CC(NC(=O)Nc1cccc([N+](=O)[O-])c1)c1ccc2c(c1)OCO2` (centres undefined), the inhibition was -0.051%.

As for `Cc1noc(C)c1COC(=O)COc1ccc(-c2ccccc2)cc1`, the inhibition is -5.47%.

`O=C(c1ccco1)N1CCN(C(=O)c2cc(-c3ccccc3F)no2)CC1`: the inhibition is 3.2%.

`O=C(CSc1ncnc2c1nnn2Cc1ccc(F)cc1)NC1CCCC1`: the inhibition was -8.4%.

On to `Cc1nn(-c2ccccc2)c2c1C(=O)NC(=O)C(C)(C)C2`, for which the inhibition was 4.21%.

`COc1ccc(CNC(=O)Cc2ccc(-c3ccccc3)cc2)cc1OC`: the inhibition was -1.75%.

Take `O=C(Nc1ccccc1)c1cc2ccccc2[nH]1`: the inhibition is 72% (active).

As to `Cc1ccc(Nc2nc(Cl)c(C=O)s2)cc1`, the inhibition is 67.8% (active).

Take `O=C(COC(=O)c1ccc(O)cc1O)NNC(=O)c1cccs1`: the inhibition is -4.38%.

Consider `O=C(Nc1cccc2ccccc12)c1onc2c1CCCC2`, for which the inhibition was 71.5% (active).

Take `Cc1cccc(CN2CCC(CNC(=O)Nc3ccc(F)c(Cl)c3)CC2)c1`: the inhibition is -1.33%.

As to `Clc1ccc(-n2nnnc2CN2CCCCC2)cc1Cl`, the inhibition is -12%.

With `Clc1ccc(-c2cc(-c3ccccn3)on2)c(Cl)c1`, the inhibition is 98% (active).

As to `COCC(C)NC(=O)COc1nncc2ccccc12` (centres undefined), the inhibition is -1.01%.

`Nc1ccc(-c2nnc(-c3ccccc3)o2)cc1`: the inhibition was 40%.

As to `Brc1ccccc1CN1CCC(Cc2ccccc2)CC1`, the inhibition is 3.24%.

As for `CCCOc1ccc(C(=O)NCCc2ccccc2)cc1`, the inhibition was 52% (active).

As for `CCC1(CC)Cc2ccccc2-c2nc(CCl)[nH]c(=O)c21`, the inhibition was 1.95%.

With `C#CCOCCOCCOCCNc1nc(N2CCN(C(=O)[C@H](CCCN=C(N)N)n3cc(C(N)[C@@H](C)CC)nn3)CC2)nc(N2CCN(C(=O)[C@H](CO)n3cc([C@@H](N)C(C)C)nn3)CC2)n1` (some centres undefined), the inhibition was 5.69%.

For `Cc1ccc(O)c(NC(=S)NC(=O)COc2ccc(Br)cc2)c1`, the inhibition is -5.01%.

On to `O=C(Cc1ccccc1)NNS(=O)(=O)c1ccc([N+](=O)[O-])cc1`, for which the inhibition was -1.17%.

Turning to `CC(NC(=O)c1cc2cc(Cl)ccc2oc1=N)c1ccccc1` (centres undefined), the inhibition is -6.62%.

`Cc1cc(C(=O)Nc2nnc(C3CC3)s2)c(C)s1`: the inhibition is 74.1% (active).

Consider `CCCN1CC=C2C(C#N)=C(N)C(C#N)(C#N)C(c3cc(OC)ccc3OC)C2C1` (centres undefined), for which the inhibition is 0.594%.

For `Cc1noc(C)c1/C=N/Nc1ccc2ccccc2n1`, the inhibition is -8.03%.

Regarding `O=C1/C(=C/c2cccs2)SC(=S)N1C1CCS(=O)(=O)C1` (centres undefined), the inhibition is 10.2%.

Turning to `O=C(Nc1ccccc1)c1ccc2c(c1)OCCCO2`, the inhibition was 75.9% (active).

As for `Cc1nc(COc2cc3oc(=O)cc(C)c3cc2Cl)cs1`, the inhibition is -13.3%.

As to `COc1ccc(-c2cn3ccc(C)cc3n2)cc1`, the inhibition was 95.5% (active).

For the compound `CC1CC(C)CN(CCC(=O)Nc2ccc3c(c2)CCC3)C1` (centres undefined), the inhibition is 7.63%.

On to `O=C(CCC(=O)c1cccs1)Nc1nc2ccccc2s1`, for which the inhibition was -9.74%.

Turning to `O=C(NCC(=O)N1CCN(c2ccccc2O)CC1)c1ccc2ccccc2c1`, the inhibition was -4.96%.

With `Cc1ccc(S(=O)(=O)NCCNC(C)c2ccc(Br)cc2)cc1` (centres undefined), the inhibition was 2.45%.

Regarding `COc1cccc(NC(=O)COC(=O)/C=C/c2ccco2)c1`, the inhibition was -1.22%.

Turning to `COc1cccc(C(=O)NC(=O)Nc2nc(C)cc(C(F)(F)F)n2)c1`, the inhibition is -10.3%.

Regarding `C/C(=N\NC(=O)CNC(=O)C(c1ccccc1)c1ccccc1)c1ccc(C)cc1`, the inhibition was -7.34%.

Regarding `NNC(=O)c1cnn(-c2ccccc2)c1C(F)(F)F`, the inhibition is -1.96%.

`O=C(c1ccncc1)c1ccc([N+](=O)[O-])cc1`: the inhibition is -5.02%.

On to `CN(C)c1ccc(/C=C/C(=O)c2ccc(O)cc2)cc1[N+](=O)[O-]`, for which the inhibition is -28.3%.

Regarding `COc1ccccc1N=C(C)C1=C(O)COC1=O`, the inhibition is -4.5%.

Consider `CCOc1ccc(C(=O)CCN2CCOCC2)cc1`, for which the inhibition is -4.08%.

Turning to `CCc1noc(C)c1C(=O)Nc1nc(-c2ccccc2)cs1`, the inhibition is -12.4%.

`Cc1cccc(NS(=O)(=O)c2cccc(C(=O)NNC(=O)c3ccccc3O)c2)c1`: the inhibition is 50.1% (active).

In the case of `NC1=NN(c2cccc(C(=O)O)c2)C(=O)C1`, the inhibition was -5.54%.

For the compound `COc1cccc(/C=C/C(=O)OCC(=O)N2CCN(c3ccccc3)CC2)c1`, the inhibition was -5.84%.

Consider `C[C@@H](C(=O)Nc1ccc2ccccc2c1)[C@@H]1C[C@@]1(C)[C@@H](NC(=O)c1cccnc1)c1ccccc1`, for which the inhibition was 13.1%.

As for `Nc1ccc2nn(-c3ccc(Cl)cc3)nc2c1`, the inhibition is 86.7% (active).

In the case of `O=C(CSc1nc2ncccc2[nH]1)Nc1ccc2c(c1)OCCO2`, the inhibition was -1.02%.

With `C/C(=N\NC(=O)CC(C)C)c1c(C(F)(F)F)[nH]n(-c2nc3ccccc3s2)c1=O`, the inhibition was 96.3% (active).

The record behind these values is PubChem BioAssay AID2540 (Sanford-Burnham Center for Chemical Genomics, 2010).
